Screens as filed in PubChem BioAssay.
AHR activator = activates the human aryl hydrocarbon receptor | P35869 | AHR-responsive luciferase reporter cells, luminescence | activation, % at 5 µM | hit rate 2.5% among 320,000 | AID 2796; in the data active = activation above about 47%
Target sequence (P35869 whole entry, looked up): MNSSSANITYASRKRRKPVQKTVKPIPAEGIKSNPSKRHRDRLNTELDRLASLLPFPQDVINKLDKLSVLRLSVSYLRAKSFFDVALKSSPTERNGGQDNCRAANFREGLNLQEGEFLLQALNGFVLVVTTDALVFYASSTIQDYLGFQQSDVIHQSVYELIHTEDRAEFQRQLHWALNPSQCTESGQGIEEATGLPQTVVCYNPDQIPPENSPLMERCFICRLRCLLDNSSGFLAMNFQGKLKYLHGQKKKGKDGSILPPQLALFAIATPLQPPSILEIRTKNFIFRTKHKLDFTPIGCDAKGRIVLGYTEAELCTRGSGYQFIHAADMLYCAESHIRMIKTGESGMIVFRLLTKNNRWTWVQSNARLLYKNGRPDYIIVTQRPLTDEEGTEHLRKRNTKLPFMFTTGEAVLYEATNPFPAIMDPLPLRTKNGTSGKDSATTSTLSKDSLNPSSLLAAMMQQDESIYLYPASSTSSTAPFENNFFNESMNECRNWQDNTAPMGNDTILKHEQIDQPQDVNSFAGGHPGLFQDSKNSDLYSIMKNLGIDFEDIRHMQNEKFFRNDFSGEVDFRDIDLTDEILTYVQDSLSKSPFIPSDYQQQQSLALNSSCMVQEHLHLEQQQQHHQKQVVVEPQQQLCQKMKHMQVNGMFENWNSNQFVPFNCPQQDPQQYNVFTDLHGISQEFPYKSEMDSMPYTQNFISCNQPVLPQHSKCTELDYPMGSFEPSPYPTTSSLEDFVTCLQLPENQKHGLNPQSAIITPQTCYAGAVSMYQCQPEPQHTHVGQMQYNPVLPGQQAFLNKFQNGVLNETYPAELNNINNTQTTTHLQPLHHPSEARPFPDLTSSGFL
rCAG RNA binder = molecules binding r(CAG) RNA repeats. r(CAG) RNA repeat, TO-PRO-1 dye displacement fluorescence. AID 651821. hit rate 1.3% among 370,000. inhibition, % at 3 µM;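 active = inhibition above the plate cutoff, the mean of all test compounds on that plate plus 3 SD, cut at about 35% in these data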;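 note: higher means more dye released from RNA so lower well fluorescence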
ADAM10 inh = ADAM10 inhibition, QFRET primary screen. inhibition, % at 7 µM. hit rate 0.62% among 370,000. O14672. recombinant ADAM10, EDANS/DABCYL FRET peptide cleavage, 3 h;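 active = inhibition above a per-campaign cutoff equal to the mean of compounds falling between control-based bounds plus 3 SD, cut at about 20% in these data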
ADAM17 inh = ADAM17 inhibition, QFRET primary screen; AID 720648; hit rate 0.83% among 370,000; recombinant ADAM17, EDANS/DABCYL FRET peptide cleavage; inhibition, % at 6.95 µM;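 active = inhibition above the mean of compounds lying between control limits plus 3 SD, set per campaign, cut at about 8.5% in these data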
proKLK7 act = activators of human kallikrein-7 zymogen; hit rate 0.9% among 370,000; AID 652039; purified proKLK7, EDANS-DABCYL substrate fluorescence; 100% is mature enzyme control, 0% vehicle; activation, % at 7 µM; P49862;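 active = activation above the mean of all tested compounds plus 3 SD, computed per campaign excluding outliers beyond control limits, cut at about 13% in these data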
NR3A LBD binder = NR3A (human) ligand-binding domain modulation. NR3A LBD differential scanning fluorimetry, Tm shift; 0% = protein alone, 100% = glycine-bound protein. Tm shift relative to glycine control, % at 25 µM. hit rate 2.5% among 340,000;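 active = melting temperature shift of at least 10% of the positive control shift, at one fixed dose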
A number is an active result; i = inactive; nt = no result shown. In the library only some 7% were active in any assay of this set; here they are far more common.

SMILES	AHR activator	rCAG RNA binder	ADAM10 inh	ADAM17 inh	proKLK7 act	NR3A LBD binder
COc1ccccc1NC(=O)/C(=C/c1cccc([N+](=O)[O-])c1)c1ccccc1	i	i	i	i	i	11
COC(=O)[C@@H]1Cc2c([nH]c3ccccc23)C(C)(C)N1C(=O)CCl	nt	i	i	i	i	i
CC(C)=CCC/C(C)=C/CNC(=O)C[C@H]1C[C@H](C(=O)N2CCCCC2)[C@@]2(CCc3ccccc3)c3[nH]c4cc(-c5ccco5)ccc4c3CCN2C1=O	nt	nt	nt	nt	nt	i
N#CCC(=O)N/N=C/c1cn(Cc2ccc(Cl)cc2Cl)c2ccccc12	i	i	i	i	i	24
O=C(CN1C(=O)CSc2ccc(S(=O)(=O)N3CCOCC3)cc21)NCCCN1CCCCC1	i	i	i	i	i	i
C/C(=N\N=C\c1ccccc1F)c1nnn(-c2nonc2N)c1C	i	i	i	i	i	24.9
CCCCCCn1c(COc2ccccc2F)nnc1SCC(=O)NC1CCS(=O)(=O)C1 (configuration not stated)	nt	i	i	i	i	i
COC(=O)[C@@]12C[C@@H](CC(=O)NCc3ccc(C)o3)C(=O)N(Cc3ccccc3)C1=CCC(C)(C)C2	nt	i	i	i	i	nt
COc1cc(/C=N/Nc2nc3ccccc3[nH]c2=O)ccc1O	i	i	i	i	i	i
Fc1ccc(Nc2ncnc3sc4c(c23)CCC4)cc1	i	i	i	i	i	i
O=C(Nc1nccs1)c1cn(-c2ccccc2)nc1-c1ccccc1	i	i	i	i	i	i
Cc1cc(C)c2[nH]c3nc(SCC(=O)O)nnc3c2c1	50	i	i	i	i	i
COc1cc(NC(=O)c2cc(C)no2)c(OC)cc1Cl	i	i	i	i	i	i
CC(C)CN1C(=O)C[C@]2(C(=O)N(C)c3ccc(NS(=O)(=O)C4CCCCC4)cc32)C1c1ccccc1 (some centres not stated)	nt	i	i	i	i	nt
CCOc1ccc(/C=N/NC(=O)Nc2ccccc2)cc1	61	i	i	i	i	i
Clc1ccccc1OCc1nc(-c2ccccn2)no1	i	i	i	i	i	11
CN(Cc1c(C(=O)N/N=C/c2ccccc2)nnn1-c1nonc1N)c1ccccc1	i	i	i	i	i	19.5
O=C(CSc1ccc2nnc(-c3ccccn3)n2n1)Nc1ccc2c(c1)OCCO2	i	i	i	i	i	i
O=C(CC(SCCO)c1ccc([N+](=O)[O-])cc1)c1ccco1 (configuration not stated)	i	i	i	i	i	40
CCOP(=O)(OCC)c1nc(-c2cccc3ccccc23)oc1NCCc1ccc(OC)cc1	i	i	i	i	i	16
CN1OC[C@@H]2CN3C(=Nc4cc(C(F)(F)F)cc(C(F)(F)F)c4)Sc4ccccc4[C@@H]3C[C@@H]21	nt	i	i	i	i	nt
CC12CCC(=O)N1C(C(=O)N1CCN(S(=O)(=O)c3ccc(Br)cc3Cl)CC1)CS2 (configuration not stated)	i	i	i	i	i	i
CC(=O)c1c(OC(=O)c2ccccc2Br)ccc2c(C)cc(=O)oc12	i	i	i	i	i	13
COc1ccc(/C=C/c2nc(-c3ccccc3O)n[nH]2)cc1OC	i	48	i	i	i	27
Cc1ccc(Nc2nc(COC(=O)COc3ccc(C=O)cc3)cs2)cc1	i	i	i	i	i	10
SMILES	AHR activator	rCAG RNA binder	ADAM10 inh	ADAM17 inh	proKLK7 act	NR3A LBD binder
COc1ccc(Oc2coc3c(CN(C)C)c(O)ccc3c2=O)cc1	i	i	i	i	i	i
COc1c2occc2c(OC(C)=O)c2c(=O)cc(C)oc12	54.0	i	i	i	i	i
O=C(Nc1nc(-c2ccc(F)cc2)cs1)c1ccc(N2C(=O)CCC2=O)cc1	i	i	i	i	i	25
Cc1ccc(NC(=O)Cn2ccnc2)cc1C	59	i	i	i	i	i
C/C(=N\NC(=O)c1ccn(C)n1)c1cccc(NC(=O)c2ccc(C)s2)c1	i	i	i	i	i	i
CCCCOCCCNC(=O)C[C@H]1C(=O)N(Cc2ccc(OC)cc2)C2=CCCC[C@@]21C(=O)OCC	nt	i	i	i	i	nt
Cc1cc(C)c(NC(=O)COC(=O)c2cccc3c2C(=O)c2ccccc2C3=O)c(C)c1	i	i	i	i	i	i
CCOc1ccc(NS(=O)(=O)c2ccc(C(=O)NCc3ccccn3)cc2)cc1	i	i	i	i	i	i
CCc1nccn1CCC(=O)NC1CC(C)(C)Cc2c1cnn2-c1cccc(F)c1 (configuration not stated)	i	i	i	i	i	i
COc1ccc(O)cc1CN1CCN(c2ncc(Cc3ccccc3)cn2)CC1	nt	i	i	i	i	nt
O=C1NN(c2cccc(Br)c2)C(=O)/C1=C/c1ccc(-c2cc([N+](=O)[O-])ccc2O)o1	i	nt	nt	nt	nt	13
Cc1cccc(NC(=S)NCC23C=CC(O2)C2C(=O)N(c4ccc(Cl)cc4)C(=O)C23)c1 (configuration not stated)	i	i	i	i	i	12
COc1cc(OC)cc(-c2sc3ccc(OC)cc3c2-c2ccc(OCCN3CCOCC3)cc2)c1	nt	nt	nt	nt	nt	11
CCCCNc1nc2c(S(=O)(=O)c3ccccc3)nnn2c2ccccc12	i	i	i	i	i	15
O=C(c1ccncc1)N1CC[C@H]2[C@H](CCCN2Cc2ccccc2)C1	nt	i	i	i	i	nt
CC(C)N1C/C(=C/c2cccnc2)C(=O)/C(=C/c2cccnc2)C1	nt	i	i	i	i	i
C/C(=N\NC(=O)CNc1cccc(C(F)(F)F)c1)c1cccc(Br)c1	75	i	i	i	i	i
COc1ccc2[nH]c(C(=O)N3CCN(Cc4ccccc4)CC3)cc2c1OC	i	i	i	i	i	i
CCCCc1ccc2nc(NC(=O)c3cccs3)sc2c1	nt	nt	i	i	nt	nt
N#Cc1c(C(F)(F)F)cc(-c2ccccc2)nc1SCc1nc(N)nc(N2CCOCC2)n1	i	i	i	i	i	16
O=C(/C=C/c1cccc(F)c1)Nc1ccc(S(=O)(=O)N2CCOCC2)cc1	i	i	i	i	i	36.6
O=S(=O)(NCc1csc(-c2cccs2)n1)c1cccc(C(F)(F)F)c1	i	i	i	i	i	i
CCCOC(=O)c1ccc(NC(=O)COC(=O)C2CCN(c3ccc(C(F)(F)F)cn3)CC2)cc1	nt	i	i	i	i	21
Oc1ccccc1C=NN1CCN(Cc2ccccc2)CC1	nt	i	i	i	i	nt
Cc1ccc(S(=O)(=O)N2CCCCC2)cc1NC(=O)c1ccc(Cl)nc1	75	i	i	i	i	i
SMILES	AHR activator	rCAG RNA binder	ADAM10 inh	ADAM17 inh	proKLK7 act	NR3A LBD binder
O=C(Nc1cccc(O)c1)c1cccc(NC(=O)c2cccs2)c1	i	i	i	i	i	28
CN(C)c1ccc(N=Nc2cccc3ccoc23)cc1	i	i	i	i	i	22
CC(C)Oc1ccc(-c2cc(=O)[nH]c(=O)[nH]2)cc1	69.2	i	i	i	i	i
O=c1[nH]c2ccccc2cc1-c1noc(-c2cccnc2)n1	73	i	i	i	i	i
O=C(Cc1ccccc1)Nc1nc(=O)c2ccccc2s1	i	i	i	i	i	i
CN(C)C(=O)c1ccc(NC(=O)c2cccc(S(=O)(=O)N3CCCc4ccccc43)c2)cc1	i	i	i	i	i	i
COc1cccc2c1cc1c(=O)n(CC(=O)NCc3ccccn3)nc(C)n12	i	nt	nt	nt	nt	i
Cc1cc(C)cc(NC(=O)CN2C(=O)NC(Cc3c[nH]c4ccccc34)C2=O)c1 (configuration not stated)	i	i	i	i	i	i
